Laboratory results published in PubChem BioAssay AID504585 (National Center for Advancing Translational Sciences (NCATS), 2011).
Records with an inconclusive call do not appear. Activity calls are given as the source filed them.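 The calls were made as follows: active = NMR saturation transfer binding signal to menin that a known MLL-derived binding peptide displaces; inconclusive = NMR binding signal present but the peptide does not displace it; inactive = no NMR binding signal.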

Molecular target: Menin (Homo sapiens) (UniProt O00255)
Experiment: Confirmation of Inhibitors Targeting the Menin-MLL Interaction in MLL Related Leukemias: Binding Confirmation with NMR Saturation Transfer Difference
Conditions: recombinant menin
Description: qHTS Assay for Inhibitors Targeting the Menin-MLL Interaction in MLL Related Leukemias NIH Chemical Genomics Center [NCGC] NIH Molecular Libraries Probe Centers Network [MLPCN] MLPCN Grant: MH084875-01A1 Assay Submitter (PI): Jolanta Grembecka, Tomasz Cierpicki, University of Virginia Translocations of the MLL (Mixed Lineage Leukemia) gene are frequently found in human leukemias affecting both children and adults. Fusion of MLL to one of more than 60 genes results in generation of oncogenic proteins upregulating Hox genes, which are vital to blood cell development. Patients harboring fusion of the MLL gene suffer from aggressive leukemias and respond poorly to available therapies. All of the oncogenic fusion proteins have a preserved N-terminal fragment of MLL that has been identified to interact with menin. It has been recently discovered that association with menin is critical to the leukemogenic activity of the MLL fusion oncoproteins. Selective targeting of the menin-MLL interaction could provide an attractive therapeutic approach to develop novel drugs for MLL-related leukemias. Small molecules blocking the menin-MLL interaction should reverse the oncogenic potential of MLL fusion proteins. We have developed and optimized a fluorescence polarization-based assay for the identification of Menin-MLL inhibitors. The assay was run employing two different MLL-derived peptides. The present assay uses a 12 amino acid peptide labeled with fluorescein at its N-terminus. This peptide consists of the menin high affinity binding motif from MLL and is potently bound by menin. Another peptide with a mutated sequence, labeled with Texas Red, was used in parallel as a less stringent screen for inhibitors. The present assay uses an orthogonal technique to identify those compounds specifically interacting with the target protein.
NMR samples for the saturation transfer difference (STD) experiments contained 2.5uM menin solution in 50 mM phosphate buffer, 50 mM NaCl, 1mM DTT, pH= 7.5, with 5% of D2O, final volume 150 uL. The compounds were added as stock solutions in DMSO to final 100 uM concentration and 5% DMSO. All NMR experiments were recorded using 600 MHz Bruker Avance III spectrometer at 25C. Samples for the competition STD experiments contained additional MBM1 peptide at final concentration of 25 uM and the measurements were carried out is the same way as described above for STD experiments.

Sequence of Menin (Homo sapiens) (O00255 whole entry, looked up): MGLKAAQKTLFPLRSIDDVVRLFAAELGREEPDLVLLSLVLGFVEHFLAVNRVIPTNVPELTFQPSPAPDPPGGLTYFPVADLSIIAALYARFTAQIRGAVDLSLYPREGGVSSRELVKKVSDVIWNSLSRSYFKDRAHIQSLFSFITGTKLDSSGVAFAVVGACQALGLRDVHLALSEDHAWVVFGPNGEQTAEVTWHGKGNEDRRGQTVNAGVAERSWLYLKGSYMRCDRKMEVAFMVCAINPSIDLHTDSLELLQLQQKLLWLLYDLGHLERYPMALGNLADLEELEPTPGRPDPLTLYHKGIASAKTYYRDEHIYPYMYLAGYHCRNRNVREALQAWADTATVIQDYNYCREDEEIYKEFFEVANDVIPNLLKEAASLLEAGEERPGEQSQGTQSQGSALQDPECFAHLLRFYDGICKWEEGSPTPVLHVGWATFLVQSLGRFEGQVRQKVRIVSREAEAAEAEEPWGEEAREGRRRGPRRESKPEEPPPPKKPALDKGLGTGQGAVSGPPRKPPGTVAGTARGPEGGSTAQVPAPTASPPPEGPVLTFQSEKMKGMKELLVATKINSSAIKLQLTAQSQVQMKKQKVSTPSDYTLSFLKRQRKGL

SMILES	outcome
O=C(CS)Nc1ccc2ccccc2c1	inactive; false
CCOC(=O)c1cnc2ccc(OCC)cc2c1N1CCN(C)CC1	active; true
CCOc1cc(CNCCc2ccc(S(N)(=O)=O)cc2)ccc1OCc1ccccc1	active; true
CCc1ccc2c(c1)C(NC(C)=O)C(=O)N2CCN1CCOCC1 (stereo unspecified)	inactive; false
N#Cc1ccc(OCC(O)CN2CCN(C(c3ccccc3)c3ccccc3)CC2)cc1 (stereo unspecified)	active; true
CCN(CC)Cc1cc2[nH]c3c4ccc(Cl)cc4ncc3c2cc1OC	inactive; false
CC(=O)NC1C(=O)N(CCN2CCOCC2)c2ccc(C)cc21 (stereo unspecified)	inactive; false
Cc1sc2ncnc(NC3CCN(Cc4ccccc4)CC3)c2c1C	active; true
COc1ccccc1C(=O)Nc1ccnn1C1CCN(CC2CC=CCC2)CC1 (stereo unspecified)	active; true
CN(C)c1ccc(C2CC(=O)C=C(Nc3ccccc3N)C2)cc1 (stereo unspecified)	inactive; false
CCCC(c1nnnn1Cc1cccs1)N1CCN(C2CCCC2)CC1 (stereo unspecified)	active; true
CCC(c1nnnn1Cc1ccc(F)cc1)N1CCN(C2CCCCC2)CC1 (stereo unspecified)	active; true
CC(=O)NC1C(=O)N(CCN2CCOCC2)c2ccc(Cl)cc21 (stereo unspecified)	inactive; false
C[C@H](NC(=O)c1cc2c(cn1)[nH]c1ccccc12)C(=O)O	inactive; false
O=C(C[N+]12CC[N+](CC(=O)c3ccc(F)cc3)(CC1)CC2)c1ccc(F)cc1	active; true
CCOc1ccc2c(c1)C(NC(C)=O)C(=O)N2CCN1CCOCC1 (stereo unspecified)	inactive; false
